The structures appear in SMILES notation. In all, about 220,000 compounds went through this assay and about 910 (0.41%) were called active. The full list was thinned out, with actives kept by preference. Potency and affinity values are given separately. A number with no mark means an inactive call.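 How the source made its calls: active means primary inhibition above the hit cutoff, then over 50% inhibition at one or more dose response concentrations (cut at about 23% in these data, passing the limit was not always enough); inconclusive means conflicting primary data, or primary hits not chosen for dose response; inactive means low primary inhibition, or under 50% at every dose.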

The target in the experiment is Aminopeptidase N (Plasmodium falciparum (isolate 3D7)) (UniProt O96935). As to the kind of experiment: P. falciparum M1AAP inhibitors, biochemical, fluorogenic H-Leu-NHMec substrate, 1536-well (AID 1445).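 Further: plate controls were DMSO full reaction for no effect and no enzyme background for full effect.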 The conditions noted are these: recombinant M1AAP, H-Leu-NHMec fluorogenic kinetic assay; at 30 µM, active compounds read high unless noted.
Sequence of Aminopeptidase N (Plasmodium falciparum (isolate 3D7)) (O96935 whole entry, looked up): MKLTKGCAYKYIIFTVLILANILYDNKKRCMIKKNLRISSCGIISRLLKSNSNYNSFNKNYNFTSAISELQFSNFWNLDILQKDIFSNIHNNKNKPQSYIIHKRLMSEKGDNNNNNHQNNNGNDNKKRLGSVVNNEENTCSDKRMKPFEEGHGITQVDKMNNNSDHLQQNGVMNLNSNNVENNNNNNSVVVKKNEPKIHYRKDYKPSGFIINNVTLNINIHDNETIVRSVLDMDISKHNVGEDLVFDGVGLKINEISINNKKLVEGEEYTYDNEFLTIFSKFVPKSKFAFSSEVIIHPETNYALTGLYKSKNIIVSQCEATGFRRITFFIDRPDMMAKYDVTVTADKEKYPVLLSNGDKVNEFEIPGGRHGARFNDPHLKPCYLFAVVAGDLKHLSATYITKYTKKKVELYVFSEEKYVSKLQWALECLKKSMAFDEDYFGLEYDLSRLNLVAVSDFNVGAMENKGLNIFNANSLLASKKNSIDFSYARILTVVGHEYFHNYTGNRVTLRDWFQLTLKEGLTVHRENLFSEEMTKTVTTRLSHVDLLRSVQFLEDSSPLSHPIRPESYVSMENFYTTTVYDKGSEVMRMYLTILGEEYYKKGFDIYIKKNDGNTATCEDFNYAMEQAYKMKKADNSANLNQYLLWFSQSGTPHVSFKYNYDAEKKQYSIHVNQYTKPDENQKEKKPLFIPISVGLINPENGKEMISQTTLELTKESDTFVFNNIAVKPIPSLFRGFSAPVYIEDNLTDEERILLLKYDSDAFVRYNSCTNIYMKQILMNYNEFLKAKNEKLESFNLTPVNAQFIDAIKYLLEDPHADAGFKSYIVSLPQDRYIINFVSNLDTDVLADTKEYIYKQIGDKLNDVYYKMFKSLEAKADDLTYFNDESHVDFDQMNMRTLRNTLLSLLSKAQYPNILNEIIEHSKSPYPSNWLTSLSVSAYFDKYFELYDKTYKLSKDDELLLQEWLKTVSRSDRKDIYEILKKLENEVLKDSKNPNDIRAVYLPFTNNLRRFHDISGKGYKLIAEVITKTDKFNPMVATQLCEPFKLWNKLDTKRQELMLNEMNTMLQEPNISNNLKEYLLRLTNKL
In general, inhibition refers to the drop in the measured response relative to a control, in per cent. Consider `Cc1cccc(NC(=O)CC2SC(=O)N(c3ccccc3)C2=O)c1` (stereo not given), for which the inhibition is 0.32%. As for `CCOc1ccccc1NC(=O)Nc1cnccn1`, the inhibition was 8.05%. The figure for `COc1ccc(NS(=O)(=O)c2cccc(Cl)c2)cc1S(=O)(=O)N1CCCCC1` is 1.83%. Turning to `CCOC(=O)c1[nH]c2c(c1C)C(=O)CC(c1ccco1)C2` (stereo not given), the inhibition was 15.3%. Consider `Cc1ccc(CNC(=O)CCNS(=O)(=O)c2ccc(C)cc2)cc1`, for which the inhibition was 9.63%.

For the molecule `COc1ccc(OC)c(C(=O)c2c(C)oc3cc([N+](=O)[O-])c(O)c([N+](=O)[O-])c23)c1`, the inhibition was 7.96%. Then `CC(C)CSc1nc2ccccc2n1CC(N)=O`, with -7.7%. On to `Cc1cccc(N2C(=O)CC(N3CCC(c4nc5ccccc5[nH]4)CC3)C2=O)c1` (stereo not given), for which the inhibition is 3.73%. With `O=C(/C=C\Nc1ccc2c(c1)OCO2)c1ccc(Cl)s1`, the inhibition is 3.02%. For `Cc1ccc(C(=O)NCC(=O)OCC(=O)c2c(N)n(C)c(=O)n(C)c2=O)s1`, the inhibition was 5.58%.

`CC1(C)CC(=O)C(C=Nc2ccccc2)=C(O)C1`: the inhibition was 2.69%.

As for `Cc1cc(C(=O)OCn2nnc3ccccc3c2=O)c(C)n1-c1ccccc1`, the inhibition is 0.48%. For the molecule `C=CCNC(=O)/C(C#N)=C\c1cc(Cl)c(O)c(OCC)c1`, the inhibition was 1.82%.

Regarding `CCOC(=O)Cc1cc(=O)n2[nH]c(-c3ccc(Cl)cc3)cc2n1`, the inhibition was 7.9%. The figure for `Cc1ccc(N2CC(C(=O)Nc3cccnc3)CC2=O)cc1` (stereo not given) is -4.99%. The figure for `O=C(NN1C(=O)/C(=C\c2ccc(O)c([N+](=O)[O-])c2)SC1=S)c1ccccc1Cl` is 19.8%; for `CC1=NN(c2nc(-c3ccc(C)cc3)cs2)C(=O)C1N=Nc1cccc(O)c1` (stereo not given) it is 6.79%. The figure for `O=S(=O)(Nc1ccc2c(c1)OCCO2)c1cccs1` is -2.25%. Take `Cc1ccc(C)c(NC(=O)c2ccccc2NS(=O)(=O)c2cc([N+](=O)[O-])ccc2C)c1`: the inhibition is 8.58%.

For the molecule `C/C(=N\NC(=O)CCn1nnc2ccccc21)c1cccs1`, the inhibition was 0%. Then `CN(C)Cc1c(O)ccc2c(-c3ccccc3)cc(=O)oc12`, with 7.13%; and `CC(C)(C)NC(=O)Cn1c(-c2nonc2N)nc2ccccc21`, with 8.2%; and `C=CCn1c(-c2ccc(F)cc2)n[nH]c1=S`, with 4.9%. On to `Cc1nn(CCS(=O)(=O)c2ccc(Cl)cc2)c(C)c1Br`, for which the inhibition is 0.55%. The figure for `C=CCn1c(Cn2nnc3ccccc32)nnc1SCC(=O)N/N=C/c1cc(Br)cc(OC)c1O` is 46.2% (active); for `CC1=CSC2=NC(=O)/C(=C/c3cccc(OC(=O)c4ccco4)c3)C(=N)N12` it is 8.4%.

Turning to `NC(=O)CSc1nnc(-c2cccs2)n1Cc1ccco1`, the inhibition is 8.05%.

With `COc1ccc(N(CC(=O)Nc2ccccc2C(=O)NCc2ccco2)S(C)(=O)=O)cc1`, the inhibition is 3.79%. As for `COc1ccc(/C=C2\SC(=S)N(N3CCOCC3)C2=O)c(OC)c1`, the inhibition was 1.37%. In the case of `Cc1nn(-c2ccccc2)c(N)c1C1(O)C(=O)N(C)c2ccccc21` (stereo not given), the inhibition is 1.69%.

Turning to `O=C(NC1CCCCC1)c1ccc(CNc2ccccc2)o1`, the inhibition was 3.72%. `Cc1nc(N)nc(-c2ccccc2O)n1`: the inhibition was 7.96%. For the molecule `CCCCn1c(SCC(=O)Nc2cc(C)on2)nc2ccsc2c1=O`, the inhibition was 0.46%. For the molecule `CCN(CC)Cc1oc(CO)cc(=O)c1O`, the inhibition was 5.8%. Then `CC(C(=O)NC1C(=O)N2C(C(=O)O)=C(CSc3nnnn3C)CSC12)n1cc(Cl)cn1` (stereo not given), with 6.59%; and `O=C(C1CCC1)N1CCN(Cc2ccccc2)CC1`, with 7.01%; and `COc1ccc(Br)cc1/C=N/NC(=O)c1cc(Br)ccc1O`, with 9.13%. Consider `O=C(COC(=O)CCSc1ccc(Cl)cc1)NCCc1ccccc1`, for which the inhibition was -5.52%. Then `O=C(Nc1cccc(O)c1)c1cnn2cccnc12`, with 13.6%. With `CC(=O)N1CCc2cc(S(=O)(=O)CCC(=O)Nc3ccc4c(c3)OCCO4)ccc21`, the inhibition was 7.36%. The figure for `O=C(Nc1ccc2oc(-c3ccc(F)cc3)nc2c1)c1ccccc1F` is -4.88%; for `Cc1[nH]c2ccccc2c1/C=N/Nc1cccc(C(=O)O)c1` it is 11.9%. The figure for `O=C(Cn1nnc(-c2ccc3c(c2)OCO3)n1)N1CCOCC1` is 0.39%; for `CC1CCCN(Cc2c(O)ccc3c(=O)c(-c4nc5ccccc5s4)c(N)oc23)C1` (stereo not given) it is 24.6% (active); for `CSC(=NC#N)N1CCN(c2ccc([N+](=O)[O-])cc2)CC1` it is 8.93%. The figure for `Cc1ccc(C)c(-n2c(SCC(=O)NC(C(=O)O)C(C)C)nnc2-c2cccc(Cl)c2)c1` (stereo not given) is 0.37%.

With `CCN(CC)CC(=O)Nc1cccc2c1C(=O)c1ccccc1C2=O`, the inhibition was 5.73%. For the molecule `CC(C)CC(C(=O)NC(=O)NCc1ccccc1)N1C(=O)c2ccccc2C1=O` (stereo not given), the inhibition is 7.55%. Take `C=CCNc1cc(C(F)(F)F)nc(-c2ccccn2)n1`: the inhibition is -2.8%. The figure for `CC1CC(=O)Nc2ccccc2N1S(=O)(=O)c1ccc(Br)cc1` (stereo not given) is -1.92%; for `Cc1ccc(C2Nc3ccc4ccccc4c3C3=C2C(=O)CC(C)(C)C3)o1` (stereo not given) it is 16%.

On to `CC(=O)Nc1nc2n(n1)C(c1ccccc1)C=C(c1ccccc1)N2` (stereo not given), for which the inhibition was 21.9%. Then `N=c1c(C(=O)NC2CCCC2)cc2c(=O)n3ccccc3nc2n1CCN1CCOCC1`, with 12.5%; and `O=C1CC(c2ccco2)CC(O)=C1C=Nc1cc(Cl)ccc1Cl` (stereo not given), with 4.23%; and `CCCCCCC(=O)N(O)C1CC(=O)N(c2ccc(C)cc2)C1=O` (stereo not given), with 35.5%. Turning to `CC(C)Cn1c2c(c(O)c(C(=O)Nc3ncccc3O)c1=O)CCCC2`, the inhibition was 16.5%. As for `c1ccc(NC2=Nc3cccc4cccc2c34)cc1`, the inhibition is 1.68%.

For the molecule `CCCCCCC(=O)N/N=C(\C)Cc1ccccc1`, the inhibition is -0.14%. `CCN(CC)CCCNc1oc(-c2cccc(Cl)c2)nc1C#N`: the inhibition is 12.2%.

Regarding `COn1c(SCc2cccnc2)nc2ccccc2c1=O`, the inhibition is -0.13%.

Values taken from PubChem BioAssay AID1445 (SRMLSC, 2008).
